These results are taken from ChEMBL document CHEMBL3988442, “University of Dundee, Small-Polar-MMV Screening Library” (2021).

Out of some 85,000 compounds screened, about 440 (0.52%) showed an effect of 50% or more. The list comes from a sample in which strong results are over-represented; it also holds similar structures and randomly drawn compounds.

The nature of this experiment: In vitro enzyme assay to detect hydrolysis of chlorophenol red-beta-D-[…] directly proportional to the number of Toxoplasma stably expressing beta-galactosidase. The experiment is classed as functional, organism-based, Toxoplasma gondii. Also noted: scale not given: in the data most compounds retested in dose-response had high values.

Turning to `CC(C)Cc1cc(C(=O)N(C)Cc2cnccn2)on1`, the “Percent Effect” value (50 µM) is listed as 13.67%.

As for `CC(C)(C)OC(=O)NCC1CC(C(N)=O)=NO1` (stereo unspecified), the “Percent Effect” value (50 µM) worked out at 54.53%.

Regarding `NCCN1CCC(C(N)=O)CC1`, under “50 µM”, the “Percent Effect” value is listed as 44.2%.

Take `COCC(NC(=O)CNc1ccccc1)C(C)C` (stereo unspecified): the “Percent Effect” value (50 µM) is given as 18.12%.

In the case of `CC(C)N(CC(N)=O)CC(=O)NCCc1cccs1`, where the note is “50 µM”, the “Percent Effect” value turned out to be 12.36%.

As for `CN1CCCCC1CCC(=O)NCCc1ccncc1` (stereo unspecified), the “Percent Effect” value (50 µM) is given as 15.39%.

Consider `Cc1cccc(OCCc2noc(C3CNC3)n2)c1`, for which, where the note is “50 µM”, the “Percent Effect” value worked out at 82.99%.

On to `NS(=O)(=O)c1ccc(Sc2ccc(F)cc2F)nc1`, for which the “Percent Effect” value (50 µM) is -8.713%.

Regarding `CC(C(N)=O)N(C)CCCOc1ccccc1` (stereo unspecified), the “Percent Effect” value (50 µM) turned out to be 9.989%.

Regarding `CCCc1ccc(C(=O)N[C@@H]2CCOC[C@H]2O)cc1`, the “Percent Effect” value (50 µM) was 64%.

On to `CCN(CC)CCNC(=O)c1cnc(C(C)(C)C)s1`, for which, under “10 µM”, the “Percent Effect” value is reported as 0.3139%.

`CC(C)(C)OC(=O)N1CCC(n2cc(N)cn2)CC1`: the “Percent Effect” value (50 µM) is given as -15.49%.

Regarding `CC1COCCN1CCNS(C)(=O)=O` (stereo unspecified), the “Percent Effect” value (50 µM) is -4.94%.

With `Cc1nn(C)c2c(=O)n(Cc3ccc(C#N)cc3)nnc12`, the “Percent Effect” value (10 µM) is 39.12%.

For `NC(=O)c1ccccc1COC(=O)c1ccsc1`, the “Percent Effect” value (50 µM) was 4.513%.

Take `Cc1nn(C)c(C)c1NC(=O)N1CCSCC1`: the “Percent Effect” value (50 µM) is given as -12.54%.

Turning to `Cc1ccc(C(=O)Nc2cc(C(C)C)n[nH]2)cn1`, the “Percent Effect” value (10 µM) is -1.588%.

`Cc1ccsc1CN(C)C(=O)C(CN)c1ccccc1` (stereo unspecified): the “Percent Effect” value (50 µM) was -6.582%.

For `CCOc1ccc(CN2C(=O)CC(C)(C)C2=O)nc1`, the “Percent Effect” value (10 µM) is 15.64%.

With `CC(c1cccnc1)N(C)C(=O)c1ccccc1C#N` (stereo unspecified), the “Percent Effect” value (50 µM) is listed as -2.098%.

For the compound `O=C(N1CCC(Oc2ccncc2)C1)C1(c2cccc(F)c2)CC1` (stereo unspecified), the “Percent Effect” value (10 µM) is given as 4.06%.

With `Cc1ncc(CNCC(C)O)c2cc(C(=O)c3ccc(Br)cc3)oc12.Cl` (stereo unspecified), the “Percent Effect” value (10 µM) stood at 12.01%.

On to `O=C(O)C(F)(F)F.O=C(O)C(F)(F)F.c1ccc(CCN2CCn3cc(Cn4cccn4)nc3C2)cc1`, for which, under “10 µM”, the “Percent Effect” value came to -2.685%.

`Cc1nc2c(c(NCc3ccc(N)nc3)n1)CCCC2`: the “Percent Effect” value (50 µM) is reported as 50.4%.

As for `NC(=O)OCCNC(=O)c1occc1Br`, the “Percent Effect” value (50 µM) was 5.554%.

For `CCS(=O)(=O)N(C)CC(=O)Nc1cc(C)on1`, for the setting “50 µM”, the “Percent Effect” value was -10.63%.

`O=C(N1CCOCC1)[C@@]12CCO[C@@H]1CCN(C1CCC1)C2.O=C(O)C(F)(F)F`: the “Percent Effect” value (10 µM) is listed as 41.32%.

Turning to `Cc1cc(=O)cc(C(=O)NCCC(C)n2ccnc2)o1` (stereo unspecified), the “Percent Effect” value (50 µM) turned out to be 85.97%.

For `COc1cc(Br)ccc1CCCNC(=O)C(C)O` (stereo unspecified), the “Percent Effect” value (50 µM) is 0.2477%.

For `CSCc1nnc(SCC(=O)NC2(C#N)CCCC2)o1`, under “50 µM”, the “Percent Effect” value was 9.959%.

As for `CCn1ccnc1CN(C)CCC(=O)NC(C)C`, for the setting “50 µM”, the “Percent Effect” value came to 14.34%.

Take `CN1N=C(C(=O)NC2CCCc3occc32)CCC1=O` (stereo unspecified): the “Percent Effect” value (50 µM) is recorded as 1.103%.

As for `N#Cc1cccc(CN)c1F`, the “Percent Effect” value (50 µM) was 2.806%.

Turning to `COc1ccc(CN)nc1`, the “Percent Effect” value (50 µM) is reported as 5.444%.

Take `NC(=O)c1cncc(-c2ccc(F)cc2Cl)c1`: the “Percent Effect” value (50 µM) amounted to 3.051%.

As for `Cc1nn(C)cc1C(=O)N1CCOC2(CCCC2)C1`, the “Percent Effect” value (50 µM) was determined as 5.531%.

As for `C1CC(C2CNC2)CCO1`, the “Percent Effect” value (50 µM) is reported as 67.45%.

For `CC(C)CNc1nc(C(=O)/N=c2\[nH]nc(C(C)(C)C)s2)cs1`, the “Percent Effect” value (10 µM) was 0.3064%.

Turning to `COC[C@@H]1CCC[C@@]12CN(Cc1ccc(C)s1)CCO2.O=C(O)C(F)(F)F`, the “Percent Effect” value (10 µM) is 74.98%.

For `COCCNC(=O)Nc1cc(Cl)ccc1OC`, for the setting “50 µM”, the “Percent Effect” value was 51.47%.

For the compound `CNC1CCN(Cc2ncc(C)c(OC)c2C)CC1`, the “Percent Effect” value (50 µM) was 36.04%.

With `NC(=O)c1cc(N2CCCC2)nc2ccccc12`, the “Percent Effect” value (50 µM) is recorded as 2.977%.

In the case of `O=C1CC(C(=O)N2CCOC3(CCCC3)C2)CCN1` (stereo unspecified), the “Percent Effect” value (50 µM) was -8.974%.

For the compound `CCN(CC)S(=O)(=O)N1CCNCC1`, the “Percent Effect” value (50 µM) is -3.294%.

As to `COc1cc2cc(C(=O)NCC(=O)O)n(C)c2c(OC)c1OC`, the “Percent Effect” value (10 µM) was determined as 74.68%.

On to `O=C([C@@H]1CCO[C@@H]2CCN(CC3CC3)C[C@H]21)N1CCCC1`, for which the “Percent Effect” value (10 µM) is given as -7.409%.

For the compound `Cc1ccc(-c2[nH]c3ccccc3c2C(=O)O)c(C)c1`, under “10 µM”, the “Percent Effect” value was -0.6823%.

Regarding `CNc1ncc2c(n1)CN(CCc1ccc(C)cc1)C2=O`, under “10 µM”, the “Percent Effect” value was determined as -16.2%.

Consider `O=C(N[C@H]1CCCNC1)c1ccc(F)cc1F`, for which the “Percent Effect” value (50 µM) is on record as -5.906%.

As to `Cc1cc(CN)sc1C`, the “Percent Effect” value (50 µM) is on record as 12.43%.

In the case of `Cc1cc(CN(C)C(=O)C2CCCN2S(C)(=O)=O)no1` (stereo unspecified), the “Percent Effect” value (50 µM) came out at -2.48%.

For `CC(=O)c1ccc2c(c1)CCC(=O)N2C`, under “50 µM”, the “Percent Effect” value is 4.842%.

Consider `O=C(COc1ccc2c(c1)CCC2)NCc1ccco1`, for which the “Percent Effect” value (10 µM) worked out at 52.59%.

In the case of `CC(C)(O)CCN1CCC(NC(=O)C2CCC2)CC1`, the “Percent Effect” value (50 µM) is listed as 0.697%.

As for `COc1c(C)cnc(CN(C)C2CCCCC2)c1C`, the “Percent Effect” value (10 µM) stood at 62.27%.

In the case of `O=C(N1CCOCC1)[C@@]12CCO[C@@H]1CCN(C1CCOCC1)C2.O=C(O)C(F)(F)F`, for the setting “10 µM”, the “Percent Effect” value came out at 86.48%.
